Data reported in PubChem BioAssay (NCATS).
Inconclusive results are not listed. Where a call stands in place of a potency, no number is given. Active and inactive are the calls of the source. Calls come from the whole dose curve; as a rule, active = well fitted cell-killing curve with a large enough effect; inconclusive = small, poorly fitted or top-dose-only effect, or effect the other way; inactive = no such curve, though single readings can be large or run the other way. Peptide text beside a SMILES is read from it.

Assay: qHTS assay to identify small molecule inhibitors of chordoma cells - UCH-1 (AID 1259355); note: nearly all actives have a fitted effect of over 55% in size
Conditions: UCH-1 chordoma viability, CellTiter-Glo, 48 h, combination, with auranofin plus four topoisomerase inhibitors; series mostly up to 46.1 µM
Procedure, shortened: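 Luminescent ATP read-out (CellTiter-Glo, 30min at room temperature) measured viability of UCH-1 cells exposed for 48hr to test drugs at 15 concentrations, co-dosed with a five-agent combination of auranofin, camptothecin, doxorubicin, rubitecan and topotecan.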
Potency is the fitted concentration of half-maximal effect.

Row | Structure (SMILES) | Potency
1 | NC1C2CN(c3nc4c(cc3F)c(=O)c(C(=O)O)cn4-c3ccc(F)cc3F)CC12 (stereo unspecified) | inactive
2 | CO[C@@H]1[C@@H](O[C@@H]2O[C@H](C)[C@@H](O[C@H]3C[C@@](C)(O)[C@@H](O)[C@H](C)O3)[C@H](N(C)C)[C@H]2O)[C@@H](CC=O)C[C@@H](C)[C@@H](O[C@@H]2CC[C@H](N(C)C)[C@@H](C)O2)/C=C/C=C/C[C@@H](C)OC(=O)C[C@H]1O | inactive
3 | COc1ccc(C[C@H](N)C(=O)N[C@H]2[C@@H](O)[C@H](n3cnc4c(N(C)C)ncnc43)O[C@@H]2CO)cc1 | 11.2 µM (active)
4 | Clc1cc(Cl)c(OCC#CI)cc1Cl | inactive
5 | C[C@]12C=CC(=O)N[C@@H]1CC[C@@H]1[C@@H]2CC[C@]2(C)[C@@H](C(=O)Nc3cc(C(F)(F)F)ccc3C(F)(F)F)CC[C@@H]12 | inactive
6 | CCCCC(=O)OCC(=O)[C@]1(O)Cc2c(O)c3c(c(O)c2[C@@H](O[C@H]2C[C@H](NC(=O)C(F)(F)F)[C@H](O)[C@H](C)O2)C1)C(=O)c1c(OC)cccc1C3=O | 6.31 µM (active)
7 | O=C(Nc1ccc(Br)cc1)c1cc(Br)c(Br)s1 | inactive
8 | CN=C(NC#N)Nc1ccc(C2=NNC(=O)C[C@@H]2C)cc1 | inactive
9 | CC(=O)N[C@@H](CC(=O)O)C(=O)N[C@@H](CCC(=O)O)C(=O)O (Ac-Asp-Glu-OH) | inactive
10 | O=C(Nc1cccc(C(F)(F)F)c1)c1cc(Br)cc(Br)c1O | 12.6 µM (active)
11 | O=S(=O)(O)c1cc(O)c2c(N=Nc3ccc(Nc4ccccc4)c4c(S(=O)(=O)O)cccc34)cc(S(=O)(=O)O)cc2c1 | 15.8 µM (active)
12 | CCOC(=O)C1=CC2(CC)CCCN3CCc4c(n1c1ccccc41)C32 (stereo unspecified) | inactive
13 | Cc1c(C)c2c(c(C)c1O)CC[C@@](C)(CCC[C@@H](C)CCC[C@@H](C)CCCC(C)C)O2 | inactive
14 | CO[C@H]1C=CO[C@@]2(C)Oc3c(C)c(O)c4c(O)c(c(/C=N/N5CCN(C6CCCC6)CC5)c(O)c4c3C2=O)NC(=O)/C(C)=C\C=C[C@H](C)[C@H](O)[C@@H](C)[C@@H](O)[C@@H](C)[C@H](OC(C)=O)[C@@H]1C | inactive
15 | CCC(=O)O[C@]1(C(=O)CCl)[C@@H](C)C[C@H]2[C@@H]3C[C@H](F)C4=CC(=O)C=C[C@]4(C)[C@@]3(F)[C@@H](O)C[C@@]21C | inactive
16 | Cc1cc(CC(C)CC(C)(C)C)n(O)c(=O)c1 (stereo unspecified) (tested in a mixture with another compound) | inactive

Row | Structure (SMILES) | Potency
17 | CC(C(=O)O)c1ccc(N2Cc3ccccc3C2=O)cc1 (stereo unspecified) | inactive
18 | CCCC(=O)Nc1ncnc2c1ncn2C1OC2COP(=O)(O)OC2C1OC(=O)CCC (stereo unspecified) | inactive
19 | CCCCCCC(O)C/C=C/CCCCCCCC(=O)O (stereo unspecified) | inactive
20 | CC[N+](C)(C)Cc1ccccc1Br | inactive
21 | CCC1OC(=O)C[C@@H](O)[C@H](C)[C@@H](O[C@@H]2O[C@H](C)C[C@H](N(C)C)[C@H]2O)[C@@H](CC=O)C[C@@H](C)C(=O)/C=C/[C@]2(C)OC2C1C (stereo partly specified) | inactive
22 | Nc1c(N=Nc2ccc(-c3ccc(N=Nc4cc(S(=O)(=O)O)c5ccccc5c4N)cc3)cc2)cc(S(=O)(=O)O)c2ccccc12 | inactive
23 | CO[C@@H]1[C@@H](O[C@@H]2O[C@H](C)[C@@H](O[C@H]3C[C@@](C)(O)[C@@H](OC(=O)CC(C)C)[C@H](C)O3)[C@H](N(C)C)[C@H]2O)[C@@H](CC=O)C[C@@H](C)C(=O)/C=C/C2OC2C[C@@H](C)OC(=O)C[C@H]1OC(C)=O (stereo partly specified) | inactive
24 | COC(=O)[C@H]1[C@H]2CC3c4[nH]c5ccccc5c4CCN3C[C@@H]2CC[C@@H]1O (stereo partly specified) | inactive
25 | CC(NNC(=O)c1ccccc1)c1ccccc1 (stereo unspecified) | inactive
26 | COC(=O)CCC(=O)CN | inactive
27 | C#C[C@]1(O)CC[C@H]2[C@@H]3CCC4=C/C(=N/O)CC[C@@H]4[C@H]3CC[C@@]21CC | inactive
28 | COC(=O)C1=C(C#N)NC(C)=C(C(=O)OC(C)C)C1c1cccc([N+](=O)[O-])c1 (stereo unspecified) | inactive
29 | CC[C@@]1(O)C(=O)OCc2c1cc1n(c2=O)Cc2cc3c([N+](=O)[O-])cccc3nc2-1 | 0.794 µM (active)
30 | COC(=O)[C@H]1[C@H]2C[C@@H]3c4[nH]c5ccccc5c4CCN3C[C@H]2C[C@@H](OC(=O)c2cc(OC)c(OC)c(OC)c2)[C@@H]1OC | 10 µM (active)
31 | CCCCCCOc1ccc(C(=N)N(CCCC)CCCC)c2ccccc12 | inactive
